Laboratory results as given in PubChem BioAssay (NCI).
About 83,000 compounds went through this panel and 20% of them were active in at least one assay; those are over-represented in the sample as a whole.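 Activity criterion: percent growth below 10, measured after cells in 96-well plates were exposed to a single compound concentration for 48 hours.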 Calls of active or inactive are those of the source.

Columns and labels:
Test in all cases: NCI-60 one-dose screen, 48 h (100 = growth as untreated, 0 = no growth, -100 = all killed)
Settings in all cases: 10 µM unless noted
EKVX NSCLC = system: EKVX NSCLC
SN12C renal = system: SN12C renal
UO-31 renal = system: UO-31 renal
ACHN renal = system: ACHN renal
CAKI-1 renal = system: CAKI-1 renal
A498 renal = system: A498 renal
CCRF-CEM leukemia = system: CCRF-CEM leukemia
MOLT-4 leukemia = system: MOLT-4 leukemia
RPMI-8226 leukemia = system: RPMI-8226 leukemia
OVCAR-8 ovarian = system: OVCAR-8 ovarian
OVCAR-5 ovarian = system: OVCAR-5 ovarian
OVCAR-4 ovarian = system: OVCAR-4 ovarian
IGROV1 ovarian = system: IGROV1 ovarian
OVCAR-3 ovarian = system: OVCAR-3 ovarian
HS 578T breast = system: HS 578T breast
NCI/ADR-RES ovarian = system: NCI/ADR-RES ovarian
TK-10 renal = system: TK-10 renal
SR leukemia = system: SR leukemia
SK-OV-3 ovarian = system: SK-OV-3 ovarian

Measured: growth

N#Cc1c2c(nn(-c3ccccc3)c1=O)C(O)=C([N+](=O)[O-])C(c1ccccc1)C2 (stereo not given)
inactive: EKVX NSCLC 83.8% | SN12C renal 89.7% | UO-31 renal 64% | ACHN renal 74.3% | CAKI-1 renal 81.9% | A498 renal 90.7% | CCRF-CEM leukemia 58% | MOLT-4 leukemia 67.5% | OVCAR-8 ovarian 81.6% | OVCAR-5 ovarian 110% | OVCAR-4 ovarian 73.8% | IGROV1 ovarian 50.6% | OVCAR-3 ovarian 76.4% | HS 578T breast 91% | NCI/ADR-RES ovarian 93.5%
active: RPMI-8226 leukemia -6.06%

COc1cccc(-c2nn(-c3ccccc3)cc2-c2ccnc(NCCCNC(=O)c3ccccc3)c2)c1
active: SR leukemia -19.8%
inactive: EKVX NSCLC 55.8% | SN12C renal 67.2% | UO-31 renal 39.3% | TK-10 renal 60.7% | ACHN renal 69% | CAKI-1 renal 67.3% | A498 renal 59.4% | CCRF-CEM leukemia 27.7% | RPMI-8226 leukemia 27.9% | OVCAR-8 ovarian 38% | OVCAR-5 ovarian 92.7% | OVCAR-4 ovarian 43.1% | SK-OV-3 ovarian 41.7% | IGROV1 ovarian 67.1% | OVCAR-3 ovarian 51.2% | HS 578T breast 51.3% | NCI/ADR-RES ovarian 27.1%

Cc1ccc2nc(NC(=O)CSc3nc(-c4ccccc4)c(C#N)c(=O)n3Cc3ccccc3)sc2c1
inactive: EKVX NSCLC 90.2% | SN12C renal 92% | UO-31 renal 67.4% | TK-10 renal 119% | ACHN renal 92.6% | CAKI-1 renal 69% | A498 renal 85.7% | MOLT-4 leukemia 93.8% | SR leukemia 44.5% | RPMI-8226 leukemia 67.8% | OVCAR-8 ovarian 93% | OVCAR-5 ovarian 108% | OVCAR-4 ovarian 92.8% | SK-OV-3 ovarian 82.1% | IGROV1 ovarian 78% | OVCAR-3 ovarian 58.5% | HS 578T breast 78.2% | NCI/ADR-RES ovarian 92.2%

COC(=O)[C@]12CC[C@@H](C)[C@H](C)[C@@H]1C1=CC[C@@H]3[C@@]4(C)C(C=O)=C[C@@](C)(COS(C)(=O)=O)[C@@H]4C(=O)C[C@@]3(C)[C@]1(C)CC2
inactive: EKVX NSCLC 53.2% | SN12C renal 36.2% | UO-31 renal 34.2% | TK-10 renal 54.2% | ACHN renal 17.8% | CAKI-1 renal 53.3% | A498 renal 98.2% | CCRF-CEM leukemia 30.9% | SR leukemia 24.9% | RPMI-8226 leukemia 23.4% | OVCAR-5 ovarian 67.1% | OVCAR-4 ovarian 37.7% | SK-OV-3 ovarian 66.4% | IGROV1 ovarian 52.1% | OVCAR-3 ovarian 31.4% | HS 578T breast 62.3% | NCI/ADR-RES ovarian 38.6%

CCn1c(C)nc2cc(C(N)=O)ccc21
inactive: EKVX NSCLC 142% | SN12C renal 98.1% | UO-31 renal 91.5% | TK-10 renal 98% | ACHN renal 96.7% | CAKI-1 renal 143% | A498 renal 107% | CCRF-CEM leukemia 95.4% | SR leukemia 104% | RPMI-8226 leukemia 80.9% | OVCAR-8 ovarian 96.2% | OVCAR-5 ovarian 92.6% | OVCAR-4 ovarian 98.2% | SK-OV-3 ovarian 105% | IGROV1 ovarian 109% | OVCAR-3 ovarian 105% | HS 578T breast 108% | NCI/ADR-RES ovarian 97%

Cc1ccc(-n2c(-c3ccccc3)c(-c3ccccc3)c3c(SCC(=O)n4[nH]c(N)cc4=O)ncnc32)cc1
inactive: EKVX NSCLC 87.2% | SN12C renal 99.2% | TK-10 renal 104% | ACHN renal 91.2% | CAKI-1 renal 88.4% | A498 renal 114% | MOLT-4 leukemia 87.3% | SR leukemia 103% | RPMI-8226 leukemia 81.9% | OVCAR-8 ovarian 83.2% | OVCAR-5 ovarian 101% | OVCAR-4 ovarian 96% | SK-OV-3 ovarian 79.5% | IGROV1 ovarian 79.8% | OVCAR-3 ovarian 91.9% | HS 578T breast 106% | NCI/ADR-RES ovarian 105%

COc1ccc(CNC(=O)C(O)C(Cc2ccccc2)NC(=O)c2[nH]c3ccccc3c(=O)c2C)cc1OC (stereo not given)
inactive: EKVX NSCLC 99% | SN12C renal 103% | UO-31 renal 98.7% | TK-10 renal 93.6% | ACHN renal 108% | CAKI-1 renal 99.6% | A498 renal 113% | CCRF-CEM leukemia 108% | MOLT-4 leukemia 99.8% | RPMI-8226 leukemia 111% | OVCAR-8 ovarian 103% | SK-OV-3 ovarian 103% | IGROV1 ovarian 112% | OVCAR-3 ovarian 111% | HS 578T breast 97.4% | NCI/ADR-RES ovarian 107%
